# Experiments:
# Experiment in all cases: DAPPL (digital affinity profiling via proximity ligation, sequencing); 10 mM Tris-HCl pH 7.5, 50 mM NaCl, 1 mM DTT, 4% glycerol, room temperature, 30 min; GST-TFs on glutathione beads, 16-mer random dsDNA library, 0.1% formaldehyde crosslink after washing; high values mean tight binding
# Settings in all cases: protein: recombinant; tags: N-terminal GST; dsDNA, one strand shown
# ERF = target: T1, ERF (Homo sapiens, UniProt P50548 1-548)
# T1 sequence: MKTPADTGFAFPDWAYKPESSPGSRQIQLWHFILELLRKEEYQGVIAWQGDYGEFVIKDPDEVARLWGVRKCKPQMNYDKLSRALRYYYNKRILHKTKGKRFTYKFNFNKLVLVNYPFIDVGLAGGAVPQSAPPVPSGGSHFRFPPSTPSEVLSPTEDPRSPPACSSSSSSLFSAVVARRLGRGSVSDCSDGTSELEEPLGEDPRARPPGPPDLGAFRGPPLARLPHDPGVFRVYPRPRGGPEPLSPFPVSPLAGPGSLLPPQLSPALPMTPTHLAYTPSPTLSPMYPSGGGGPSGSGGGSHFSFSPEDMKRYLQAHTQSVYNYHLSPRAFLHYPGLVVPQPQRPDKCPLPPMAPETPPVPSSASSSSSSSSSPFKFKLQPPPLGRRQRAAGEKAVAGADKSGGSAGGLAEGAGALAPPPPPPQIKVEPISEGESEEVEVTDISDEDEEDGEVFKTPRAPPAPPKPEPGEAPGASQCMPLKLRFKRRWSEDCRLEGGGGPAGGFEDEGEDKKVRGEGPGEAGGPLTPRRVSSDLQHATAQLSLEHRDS
# Procedure, shortened: (§1)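 Binding signal is each hexamer's read frequency for a factor divided by its frequency in the tag-only sample. The factors were GST-fused human transcription factors from yeast, captured on glutathione beads, DNA-barcoded and pooled with that sample. Pools were incubated with 200 nmole of a random double-stranded 16-mer DNA library in Tris/NaCl/DTT/glycerol buffer at room temperature for 30 min, then washed, crosslinked with 0.1% formaldehyde, proximity-ligated with BsaI/T4 ligase (1 h, 37 °C), PCR-amplified and sequenced on an Illumina NextSeq500.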
# ETV3L = target: T2, ETV3L (Homo sapiens, UniProt Q6ZN32 1-361)
# T2 sequence: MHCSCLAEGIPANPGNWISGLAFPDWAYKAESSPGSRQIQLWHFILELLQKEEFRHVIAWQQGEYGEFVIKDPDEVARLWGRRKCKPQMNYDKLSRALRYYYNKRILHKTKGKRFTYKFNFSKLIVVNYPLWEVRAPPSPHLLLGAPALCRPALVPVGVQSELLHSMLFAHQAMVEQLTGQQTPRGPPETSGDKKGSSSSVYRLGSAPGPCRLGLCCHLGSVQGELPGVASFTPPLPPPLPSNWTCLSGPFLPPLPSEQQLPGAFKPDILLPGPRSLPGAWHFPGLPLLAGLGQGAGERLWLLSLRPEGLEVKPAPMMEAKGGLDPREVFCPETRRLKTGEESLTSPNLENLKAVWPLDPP
# Procedure, shortened: as §1
# ETS2 = target: T3, ETS2 (Homo sapiens, UniProt P15036 1-469)
# T3 sequence: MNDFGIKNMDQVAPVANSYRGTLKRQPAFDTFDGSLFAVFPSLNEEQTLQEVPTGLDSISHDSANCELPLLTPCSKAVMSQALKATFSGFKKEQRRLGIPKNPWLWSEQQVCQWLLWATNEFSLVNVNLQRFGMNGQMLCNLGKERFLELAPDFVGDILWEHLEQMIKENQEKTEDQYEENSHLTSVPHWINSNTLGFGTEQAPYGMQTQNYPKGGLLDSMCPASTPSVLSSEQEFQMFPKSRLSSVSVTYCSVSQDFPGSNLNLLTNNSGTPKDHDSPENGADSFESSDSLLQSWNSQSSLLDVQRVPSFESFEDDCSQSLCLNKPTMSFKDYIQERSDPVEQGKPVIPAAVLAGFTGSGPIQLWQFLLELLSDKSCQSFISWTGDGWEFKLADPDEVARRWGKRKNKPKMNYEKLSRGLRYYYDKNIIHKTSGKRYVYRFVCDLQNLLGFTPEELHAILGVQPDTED
# Procedure, shortened: as §1
# SPDEF = target: T4, SPDEF (Homo sapiens, UniProt O95238 1-335)
# T4 sequence: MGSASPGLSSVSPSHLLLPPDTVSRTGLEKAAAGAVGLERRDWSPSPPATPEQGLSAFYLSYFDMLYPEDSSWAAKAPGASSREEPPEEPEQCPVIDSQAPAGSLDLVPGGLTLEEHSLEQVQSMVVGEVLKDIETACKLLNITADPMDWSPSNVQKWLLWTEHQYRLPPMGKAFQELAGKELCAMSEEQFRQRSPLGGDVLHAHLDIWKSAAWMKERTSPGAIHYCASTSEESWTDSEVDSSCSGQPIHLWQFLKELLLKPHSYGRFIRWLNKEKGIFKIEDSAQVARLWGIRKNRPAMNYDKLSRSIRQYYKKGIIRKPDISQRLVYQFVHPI
# Procedure, shortened: as §1
# ETV7 = target: T5, ETV7 (Homo sapiens, UniProt Q9Y603 1-341)
# T5 sequence: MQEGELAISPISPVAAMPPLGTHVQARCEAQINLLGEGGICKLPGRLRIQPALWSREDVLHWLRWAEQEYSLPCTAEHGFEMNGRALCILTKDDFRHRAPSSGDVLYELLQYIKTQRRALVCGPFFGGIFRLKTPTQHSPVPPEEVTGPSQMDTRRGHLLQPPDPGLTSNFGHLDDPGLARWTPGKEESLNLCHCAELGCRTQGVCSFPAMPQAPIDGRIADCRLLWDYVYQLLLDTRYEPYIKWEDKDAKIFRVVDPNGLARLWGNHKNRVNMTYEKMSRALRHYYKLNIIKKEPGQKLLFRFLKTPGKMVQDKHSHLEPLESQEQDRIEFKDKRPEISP
# Procedure, shortened: as §1
# ELF5 = target: T6, ELF5 (Homo sapiens, UniProt Q9UKW6-2 1-255)
# T6 sequence: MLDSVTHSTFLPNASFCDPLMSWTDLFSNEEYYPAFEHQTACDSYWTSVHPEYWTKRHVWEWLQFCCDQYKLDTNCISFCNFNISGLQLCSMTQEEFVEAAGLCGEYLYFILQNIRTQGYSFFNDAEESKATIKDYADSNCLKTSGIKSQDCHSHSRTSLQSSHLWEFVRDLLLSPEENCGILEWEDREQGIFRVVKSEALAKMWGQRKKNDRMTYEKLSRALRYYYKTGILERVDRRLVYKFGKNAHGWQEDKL
# Procedure, shortened: as §1
# ETV3 = target: T7, ETV3 (Homo sapiens, UniProt P41162-2 1-143)
# T7 sequence: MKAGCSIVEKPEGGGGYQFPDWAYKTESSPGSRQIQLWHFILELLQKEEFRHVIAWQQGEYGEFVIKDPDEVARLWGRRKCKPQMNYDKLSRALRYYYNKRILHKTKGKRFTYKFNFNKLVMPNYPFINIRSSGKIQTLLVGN
# Procedure, shortened: as §1
# ETV6 = ETV6 (Homo sapiens, UniProt P41212 1-452)
# Procedure, shortened: as §1
# Chain of ETV6 (P41212 whole entry): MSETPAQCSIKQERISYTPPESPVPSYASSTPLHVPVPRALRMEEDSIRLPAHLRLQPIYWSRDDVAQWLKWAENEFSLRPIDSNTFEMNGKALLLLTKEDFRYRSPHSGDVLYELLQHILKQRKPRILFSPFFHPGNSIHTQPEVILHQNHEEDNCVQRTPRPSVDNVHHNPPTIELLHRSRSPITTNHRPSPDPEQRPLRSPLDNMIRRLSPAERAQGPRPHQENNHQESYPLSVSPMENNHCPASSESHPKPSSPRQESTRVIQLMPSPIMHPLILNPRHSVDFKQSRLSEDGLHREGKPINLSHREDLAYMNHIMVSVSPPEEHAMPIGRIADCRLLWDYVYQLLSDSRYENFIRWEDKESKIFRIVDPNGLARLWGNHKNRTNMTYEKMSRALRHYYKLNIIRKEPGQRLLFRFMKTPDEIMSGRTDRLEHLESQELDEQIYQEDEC
Sequence,binding signal (ERF),binding signal (ETV3L),binding signal (ETS2),binding signal (SPDEF),binding signal (ETV7),binding signal (ELF5),binding signal (ETV3),binding signal (ETV6)
AAGCAT,"1.19 fold enrichment (6-mer frequency, TF over GST control)","1.09 fold enrichment (6-mer frequency, TF over GST control)","1.2 fold enrichment (6-mer frequency, TF over GST control)","1.08 fold enrichment (6-mer frequency, TF over GST control)","1.14 fold enrichment (6-mer frequency, TF over GST control)","1.06 fold enrichment (6-mer frequency, TF over GST control)","1.13 fold enrichment (6-mer frequency, TF over GST control)","1.14 fold enrichment (6-mer frequency, TF over GST control)"
CGTTCG,"1.52 fold enrichment (6-mer frequency, TF over GST control)","1.16 fold enrichment (6-mer frequency, TF over GST control)","1.25 fold enrichment (6-mer frequency, TF over GST control)","1.04 fold enrichment (6-mer frequency, TF over GST control)","1.24 fold enrichment (6-mer frequency, TF over GST control)","1.26 fold enrichment (6-mer frequency, TF over GST control)","1.19 fold enrichment (6-mer frequency, TF over GST control)","1.29 fold enrichment (6-mer frequency, TF over GST control)"
ACATTT,"1.54 fold enrichment (6-mer frequency, TF over GST control)","1.49 fold enrichment (6-mer frequency, TF over GST control)","1.42 fold enrichment (6-mer frequency, TF over GST control)","1.41 fold enrichment (6-mer frequency, TF over GST control)","1.46 fold enrichment (6-mer frequency, TF over GST control)","1.59 fold enrichment (6-mer frequency, TF over GST control)","1.56 fold enrichment (6-mer frequency, TF over GST control)","1.56 fold enrichment (6-mer frequency, TF over GST control)"
TTGCTT,"1.18 fold enrichment (6-mer frequency, TF over GST control)","1.28 fold enrichment (6-mer frequency, TF over GST control)","1.19 fold enrichment (6-mer frequency, TF over GST control)","1.28 fold enrichment (6-mer frequency, TF over GST control)","1.45 fold enrichment (6-mer frequency, TF over GST control)","1.29 fold enrichment (6-mer frequency, TF over GST control)","1.43 fold enrichment (6-mer frequency, TF over GST control)","1.28 fold enrichment (6-mer frequency, TF over GST control)"
TTCCGC,"2.75 fold enrichment (6-mer frequency, TF over GST control)","2.9 fold enrichment (6-mer frequency, TF over GST control)","3.21 fold enrichment (6-mer frequency, TF over GST control)","2.77 fold enrichment (6-mer frequency, TF over GST control)","3.02 fold enrichment (6-mer frequency, TF over GST control)","4.41 fold enrichment (6-mer frequency, TF over GST control)","3.37 fold enrichment (6-mer frequency, TF over GST control)","3.62 fold enrichment (6-mer frequency, TF over GST control)"
ATCCGC,"1.71 fold enrichment (6-mer frequency, TF over GST control)","1.84 fold enrichment (6-mer frequency, TF over GST control)","1.89 fold enrichment (6-mer frequency, TF over GST control)","2.36 fold enrichment (6-mer frequency, TF over GST control)","1.79 fold enrichment (6-mer frequency, TF over GST control)","2.26 fold enrichment (6-mer frequency, TF over GST control)","1.92 fold enrichment (6-mer frequency, TF over GST control)","1.66 fold enrichment (6-mer frequency, TF over GST control)"
TATTGT,"1.44 fold enrichment (6-mer frequency, TF over GST control)","1.32 fold enrichment (6-mer frequency, TF over GST control)","1.37 fold enrichment (6-mer frequency, TF over GST control)","1.3 fold enrichment (6-mer frequency, TF over GST control)","1.35 fold enrichment (6-mer frequency, TF over GST control)","1.23 fold enrichment (6-mer frequency, TF over GST control)","1.34 fold enrichment (6-mer frequency, TF over GST control)","1.33 fold enrichment (6-mer frequency, TF over GST control)"
ATGAAA,"1.21 fold enrichment (6-mer frequency, TF over GST control)","1.16 fold enrichment (6-mer frequency, TF over GST control)","1.15 fold enrichment (6-mer frequency, TF over GST control)","1.06 fold enrichment (6-mer frequency, TF over GST control)","1.07 fold enrichment (6-mer frequency, TF over GST control)","1.13 fold enrichment (6-mer frequency, TF over GST control)","1.1 fold enrichment (6-mer frequency, TF over GST control)","1.1 fold enrichment (6-mer frequency, TF over GST control)"
ATTTCC,"3.64 fold enrichment (6-mer frequency, TF over GST control)","3.98 fold enrichment (6-mer frequency, TF over GST control)","4.24 fold enrichment (6-mer frequency, TF over GST control)","3.68 fold enrichment (6-mer frequency, TF over GST control)","3.78 fold enrichment (6-mer frequency, TF over GST control)","6.17 fold enrichment (6-mer frequency, TF over GST control)","4.45 fold enrichment (6-mer frequency, TF over GST control)","4.99 fold enrichment (6-mer frequency, TF over GST control)"
CCATAT,"1.23 fold enrichment (6-mer frequency, TF over GST control)","1.27 fold enrichment (6-mer frequency, TF over GST control)","1.22 fold enrichment (6-mer frequency, TF over GST control)","1.33 fold enrichment (6-mer frequency, TF over GST control)","1.16 fold enrichment (6-mer frequency, TF over GST control)","1.24 fold enrichment (6-mer frequency, TF over GST control)","1.19 fold enrichment (6-mer frequency, TF over GST control)","1.15 fold enrichment (6-mer frequency, TF over GST control)"
ATCTTG,"1.29 fold enrichment (6-mer frequency, TF over GST control)","1.31 fold enrichment (6-mer frequency, TF over GST control)","1.33 fold enrichment (6-mer frequency, TF over GST control)","1.27 fold enrichment (6-mer frequency, TF over GST control)","1.24 fold enrichment (6-mer frequency, TF over GST control)","1.23 fold enrichment (6-mer frequency, TF over GST control)","1.37 fold enrichment (6-mer frequency, TF over GST control)","1.18 fold enrichment (6-mer frequency, TF over GST control)"
TATGGG,"1.19 fold enrichment (6-mer frequency, TF over GST control)","1.13 fold enrichment (6-mer frequency, TF over GST control)","1.15 fold enrichment (6-mer frequency, TF over GST control)","1.14 fold enrichment (6-mer frequency, TF over GST control)","1.24 fold enrichment (6-mer frequency, TF over GST control)","1.16 fold enrichment (6-mer frequency, TF over GST control)","1.17 fold enrichment (6-mer frequency, TF over GST control)","1.34 fold enrichment (6-mer frequency, TF over GST control)"
ACATCC,"2.41 fold enrichment (6-mer frequency, TF over GST control)","2.46 fold enrichment (6-mer frequency, TF over GST control)","2.68 fold enrichment (6-mer frequency, TF over GST control)","5.32 fold enrichment (6-mer frequency, TF over GST control)","2.28 fold enrichment (6-mer frequency, TF over GST control)","3.25 fold enrichment (6-mer frequency, TF over GST control)","2.88 fold enrichment (6-mer frequency, TF over GST control)","2.49 fold enrichment (6-mer frequency, TF over GST control)"
ATCCAT,"1.26 fold enrichment (6-mer frequency, TF over GST control)","1.11 fold enrichment (6-mer frequency, TF over GST control)","1.17 fold enrichment (6-mer frequency, TF over GST control)","1.17 fold enrichment (6-mer frequency, TF over GST control)","1.11 fold enrichment (6-mer frequency, TF over GST control)","1.09 fold enrichment (6-mer frequency, TF over GST control)","1.19 fold enrichment (6-mer frequency, TF over GST control)","1.09 fold enrichment (6-mer frequency, TF over GST control)"
CTGTTT,"1.37 fold enrichment (6-mer frequency, TF over GST control)","1.49 fold enrichment (6-mer frequency, TF over GST control)","1.45 fold enrichment (6-mer frequency, TF over GST control)","1.42 fold enrichment (6-mer frequency, TF over GST control)","1.38 fold enrichment (6-mer frequency, TF over GST control)","1.62 fold enrichment (6-mer frequency, TF over GST control)","1.36 fold enrichment (6-mer frequency, TF over GST control)","1.49 fold enrichment (6-mer frequency, TF over GST control)"

# Source: paper PMC7862700, “An all-to-all approach to the identification of sequence-specific readers for epigenetic DNA modifications on cytosine”
